In the supplement of paper PMC10849652:
Of roughly 8,800 targets only a part is listed; those with a hit were picked by preference. About 0.5% of all pairs of compound and target were hits. A number with no mark means an inactive call.

Legend:
Assay in all cases: log2 fold change, soluble protein after heating vs DMSO (PISA); higher = thermal stabilisation; K562 lysate, 10 uM; active = over 0.2 and 3.5 SD of the protein, either way, in both replicates (recomputed)
[1] = compound: CCCS(=O)(=O)Nc1ccc(F)c(C(=O)c2c[nH]c3ncc(-c4ccc(Cl)cc4)cc23)c1F [vemurafenib]
Procedure, shortened: (§1)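 Dounce homogenisation of K562 pellets in PBS pH 7.4 with 1 mM MgCl2 produced a crude extract, used at 1 mg/mL protein. Exposure to 10 μM compound lasted 30 min, and aliquots were then heated for 3 min across 48°C-58°C, pooled and brought to 0.5% NP-40 at 4°C. The supernatant after 21,000xg for 90 min was quantified by TMTpro 16plex LC-MS/MS with channel sums equalised. Duplicate values are given as log-two fold change in thermal stability relative to solvent controls.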

[2] = compound: CCCS(=O)(=O)Nc1ccc(F)c(C(=O)c2c[nH]c3ncc(Cl)cc23)c1F
Procedure, shortened: as §1

[3] = compound: CCN(CCCOc1ccc2c(Nc3cc(CC(=O)Nc4cccc(F)c4)[nH]n3)ncnc2c1)CCOP(=O)(O)O [barasertib]
Procedure, shortened: as §1

[4] = compound: CC[C@@H]1C(=O)N(C)c2cnc(Nc3ccc(C(=O)NC4CCN(C)CC4)cc3OC)nc2N1C1CCCC1
Procedure, shortened: as §1

[5] = compound: CC[C@@H]1C(=O)N(C)c2cnc(Nc3ccc(C(=O)N[C@H]4CC[C@H](N5CCN(CC6CC6)CC5)CC4)cc3OC)nc2N1C(C)C [volasertib]
Procedure, shortened: as §1

[6] = compound: CCn1c(C(=O)N(C2CC2)C2CC2)cc2c3c(ncn3C)c(Nc3cc(C)n(C)n3)nc21
Procedure, shortened: as §1

[7] = compound: CCn1cc(-c2ccnc3[nH]c(-c4cccc(CN(C)C)c4)cc23)c(-c2ccc(NC(=O)N(C)C)cc2)n1
Procedure, shortened: as §1

[8] = compound: CN1CCC(CNc2ccc3ncc(-c4cccc(OC(F)(F)F)c4)n3n2)CC1
Procedure, shortened: as §1

[9] = compound: CN1CCN(CCOc2cc(OC3CCOCC3)c3c(Nc4c(Cl)ccc5c4OCO5)ncnc3c2)CC1 [saracatinib]
Procedure, shortened: as §1

[10] = compound: CN1CCN(c2nc(C3=C(c4c[nH]c5ccccc45)C(=O)NC3=O)c3ccccc3n2)CC1 [sotrastaurin]
Procedure, shortened: as §1

[11] = compound: CN1CC[C@H](c2c(O)cc(O)c3c(=O)cc(-c4ccccc4Cl)oc23)[C@H](O)C1 [alvocidib]
Procedure, shortened: as §1

[12] = compound: CN1CCc2c(c3ccccc3n2Cc2ccc(C(=O)NO)cc2)C1 [Tubastatin A]
Procedure, shortened: as §1

[13] = compound: CNC(=O)C1=CC=CC=C1NC2=NC(=NC=C2Cl)NC3=C(C=C(C=C3)N4CCOCC4)OC
Procedure, shortened: as §1

[14] = compound: CNC(=O)c1ccc(Nc2ncc(C(F)(F)F)c(NCc3nccnc3N(C)S(C)(=O)=O)n2)cc1 [defactinib]
Procedure, shortened: as §1

[15] = compound: CNc1nc(-c2ccc3c(N)n[nH]c3c2)cc(N2C[C@@H](C(=O)NC3CCCCC3)CC[C@H]2C)n1
Procedure, shortened: as §1

[16] = compound: COC(=O)N[C@@H](C)CNc1nccc(-c2cn(C(C)C)nc2-c2cc(Cl)cc(NS(C)(=O)=O)c2F)n1 [encorafenib]
Procedure, shortened: as §1

[17] = compound: COC(=O)[C@H](CCSC)NC(=O)C1=C(C=C(C=C1)NC[C@H](CS)N)C2=CC=CC=C2
Procedure, shortened: as §1

[18] = compound: COc1cc(Nc2ncc3c(n2)-c2ccc(Cl)cc2C(c2c(F)cccc2OC)=NC3)ccc1C(=O)O [alisertib]
Procedure, shortened: as §1

[19] = compound: COc1cc2nc(-c3cc(F)ccc3O)nc(N[C@@H]3CNC[C@H]3C(C)(C)O)c2cc1OC
Procedure, shortened: as §1

[20] = compound: COc1cc2ncnc(Nc3ccc(F)c(Cl)c3)c2cc1OCCCN1CCOCC1 [gefitinib]
Procedure, shortened: as §1

Chain of UniProt Q5SZK8 (Q5SZK8 whole entry, looked up): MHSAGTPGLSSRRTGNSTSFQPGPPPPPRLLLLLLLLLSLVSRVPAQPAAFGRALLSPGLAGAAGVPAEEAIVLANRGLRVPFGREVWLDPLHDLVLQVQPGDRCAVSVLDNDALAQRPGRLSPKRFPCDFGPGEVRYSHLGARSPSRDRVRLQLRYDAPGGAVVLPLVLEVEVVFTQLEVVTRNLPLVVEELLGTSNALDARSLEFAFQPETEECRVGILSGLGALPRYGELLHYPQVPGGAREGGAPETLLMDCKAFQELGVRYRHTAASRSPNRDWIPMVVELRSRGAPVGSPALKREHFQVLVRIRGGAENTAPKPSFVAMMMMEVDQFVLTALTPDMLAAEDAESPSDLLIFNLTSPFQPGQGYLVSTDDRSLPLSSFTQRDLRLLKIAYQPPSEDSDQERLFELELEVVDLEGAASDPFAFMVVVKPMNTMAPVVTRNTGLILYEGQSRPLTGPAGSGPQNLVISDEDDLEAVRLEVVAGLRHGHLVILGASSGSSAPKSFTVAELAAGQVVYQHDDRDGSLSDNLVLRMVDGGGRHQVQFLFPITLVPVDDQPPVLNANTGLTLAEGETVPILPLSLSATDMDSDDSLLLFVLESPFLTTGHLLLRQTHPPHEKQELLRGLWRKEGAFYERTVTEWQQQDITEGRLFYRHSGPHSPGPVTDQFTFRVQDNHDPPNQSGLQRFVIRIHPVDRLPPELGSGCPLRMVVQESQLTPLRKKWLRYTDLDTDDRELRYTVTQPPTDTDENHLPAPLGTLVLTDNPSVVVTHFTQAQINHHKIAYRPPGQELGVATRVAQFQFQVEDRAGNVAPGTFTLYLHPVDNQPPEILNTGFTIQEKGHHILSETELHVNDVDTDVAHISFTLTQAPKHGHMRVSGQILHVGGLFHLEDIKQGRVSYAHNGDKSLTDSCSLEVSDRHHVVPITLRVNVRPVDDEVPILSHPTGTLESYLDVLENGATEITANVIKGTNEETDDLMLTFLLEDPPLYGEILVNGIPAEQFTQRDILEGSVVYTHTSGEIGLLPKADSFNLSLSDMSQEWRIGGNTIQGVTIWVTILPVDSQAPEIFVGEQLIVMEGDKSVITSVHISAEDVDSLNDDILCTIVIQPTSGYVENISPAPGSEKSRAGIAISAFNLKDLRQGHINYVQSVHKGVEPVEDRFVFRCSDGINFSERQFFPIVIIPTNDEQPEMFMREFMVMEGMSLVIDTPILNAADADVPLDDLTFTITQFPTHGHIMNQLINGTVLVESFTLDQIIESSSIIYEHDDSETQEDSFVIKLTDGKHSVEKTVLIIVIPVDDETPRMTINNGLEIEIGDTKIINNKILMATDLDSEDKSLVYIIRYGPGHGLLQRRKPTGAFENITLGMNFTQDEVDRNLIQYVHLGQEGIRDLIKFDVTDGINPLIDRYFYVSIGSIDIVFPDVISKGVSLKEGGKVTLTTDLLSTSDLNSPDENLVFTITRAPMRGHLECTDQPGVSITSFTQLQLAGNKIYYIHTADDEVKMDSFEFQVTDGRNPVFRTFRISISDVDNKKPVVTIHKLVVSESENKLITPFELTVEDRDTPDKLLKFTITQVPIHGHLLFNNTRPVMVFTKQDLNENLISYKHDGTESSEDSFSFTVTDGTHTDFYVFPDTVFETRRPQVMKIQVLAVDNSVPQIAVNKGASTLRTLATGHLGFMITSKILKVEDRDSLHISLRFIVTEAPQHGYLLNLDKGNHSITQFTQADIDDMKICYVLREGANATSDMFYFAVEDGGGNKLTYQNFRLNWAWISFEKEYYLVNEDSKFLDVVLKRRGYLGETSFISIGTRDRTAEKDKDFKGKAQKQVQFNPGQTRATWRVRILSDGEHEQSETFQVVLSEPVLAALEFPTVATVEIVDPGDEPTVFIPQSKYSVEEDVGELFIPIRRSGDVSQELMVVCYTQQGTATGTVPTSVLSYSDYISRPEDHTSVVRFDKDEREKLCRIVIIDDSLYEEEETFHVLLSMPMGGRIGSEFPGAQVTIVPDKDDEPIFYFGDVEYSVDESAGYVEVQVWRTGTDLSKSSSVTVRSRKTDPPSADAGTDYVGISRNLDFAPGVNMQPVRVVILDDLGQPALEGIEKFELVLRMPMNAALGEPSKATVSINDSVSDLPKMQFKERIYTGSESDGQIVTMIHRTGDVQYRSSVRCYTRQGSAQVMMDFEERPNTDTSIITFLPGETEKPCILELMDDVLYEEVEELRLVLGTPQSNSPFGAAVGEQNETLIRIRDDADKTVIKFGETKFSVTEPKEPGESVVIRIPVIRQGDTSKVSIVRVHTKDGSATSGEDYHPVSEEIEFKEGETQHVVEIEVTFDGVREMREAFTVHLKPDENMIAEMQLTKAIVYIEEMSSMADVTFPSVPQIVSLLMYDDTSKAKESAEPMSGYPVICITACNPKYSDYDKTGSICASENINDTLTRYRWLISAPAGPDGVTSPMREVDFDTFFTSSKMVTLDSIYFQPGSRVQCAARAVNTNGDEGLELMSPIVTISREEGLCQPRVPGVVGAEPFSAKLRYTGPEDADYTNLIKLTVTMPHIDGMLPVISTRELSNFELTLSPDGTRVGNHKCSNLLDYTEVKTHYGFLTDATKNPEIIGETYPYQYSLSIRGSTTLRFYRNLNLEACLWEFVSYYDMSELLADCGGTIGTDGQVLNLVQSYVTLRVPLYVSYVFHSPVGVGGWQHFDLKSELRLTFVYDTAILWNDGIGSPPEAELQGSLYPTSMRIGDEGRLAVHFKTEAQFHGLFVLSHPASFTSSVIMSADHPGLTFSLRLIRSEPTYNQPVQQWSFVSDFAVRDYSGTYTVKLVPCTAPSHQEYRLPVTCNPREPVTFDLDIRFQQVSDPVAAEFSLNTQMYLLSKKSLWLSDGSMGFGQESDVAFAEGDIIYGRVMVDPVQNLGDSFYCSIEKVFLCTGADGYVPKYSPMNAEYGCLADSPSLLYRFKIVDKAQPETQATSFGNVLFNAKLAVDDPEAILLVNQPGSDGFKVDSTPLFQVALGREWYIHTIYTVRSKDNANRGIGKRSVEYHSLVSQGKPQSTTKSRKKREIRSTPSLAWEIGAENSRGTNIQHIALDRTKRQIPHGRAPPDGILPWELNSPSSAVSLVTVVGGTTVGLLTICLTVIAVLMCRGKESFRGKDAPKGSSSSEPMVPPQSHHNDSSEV
Chain of UniProt Q9UJ14 (Q9UJ14 whole entry, looked up): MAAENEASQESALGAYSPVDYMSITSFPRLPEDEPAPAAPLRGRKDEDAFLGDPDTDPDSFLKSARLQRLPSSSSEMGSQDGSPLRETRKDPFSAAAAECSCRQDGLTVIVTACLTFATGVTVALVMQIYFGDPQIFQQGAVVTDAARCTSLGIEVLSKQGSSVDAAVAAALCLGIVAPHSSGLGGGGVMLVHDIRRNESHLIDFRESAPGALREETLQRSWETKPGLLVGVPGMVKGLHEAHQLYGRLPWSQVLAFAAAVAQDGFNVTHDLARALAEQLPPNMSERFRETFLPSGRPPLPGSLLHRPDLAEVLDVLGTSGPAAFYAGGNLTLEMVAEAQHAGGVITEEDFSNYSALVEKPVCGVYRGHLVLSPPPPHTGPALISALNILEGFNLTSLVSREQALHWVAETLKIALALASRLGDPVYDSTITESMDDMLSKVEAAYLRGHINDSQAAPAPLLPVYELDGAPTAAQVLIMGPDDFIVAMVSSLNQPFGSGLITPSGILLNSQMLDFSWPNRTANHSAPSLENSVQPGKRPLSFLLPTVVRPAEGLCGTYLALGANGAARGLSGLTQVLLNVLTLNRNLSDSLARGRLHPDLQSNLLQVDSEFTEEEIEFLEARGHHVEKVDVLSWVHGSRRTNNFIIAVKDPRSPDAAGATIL
Chain of UniProt P60981 (P60981 whole entry, looked up): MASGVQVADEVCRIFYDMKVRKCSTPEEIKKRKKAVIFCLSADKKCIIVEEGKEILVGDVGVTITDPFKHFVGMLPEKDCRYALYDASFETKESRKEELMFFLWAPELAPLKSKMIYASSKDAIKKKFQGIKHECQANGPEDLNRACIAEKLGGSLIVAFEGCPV
Chain of UniProt Q9H410 (Q9H410 whole entry, looked up): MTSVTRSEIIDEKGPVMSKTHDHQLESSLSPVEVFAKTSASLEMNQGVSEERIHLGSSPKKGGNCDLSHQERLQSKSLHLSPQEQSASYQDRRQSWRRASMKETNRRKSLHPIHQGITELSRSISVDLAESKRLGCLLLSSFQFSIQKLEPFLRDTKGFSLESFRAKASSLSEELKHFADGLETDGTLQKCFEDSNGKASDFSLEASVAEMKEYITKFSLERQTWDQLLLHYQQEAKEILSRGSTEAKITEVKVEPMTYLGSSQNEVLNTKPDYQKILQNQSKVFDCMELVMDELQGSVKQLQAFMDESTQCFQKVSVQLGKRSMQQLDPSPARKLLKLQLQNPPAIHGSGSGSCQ
Chain of UniProt Q9UPW0 (Q9UPW0 whole entry, looked up): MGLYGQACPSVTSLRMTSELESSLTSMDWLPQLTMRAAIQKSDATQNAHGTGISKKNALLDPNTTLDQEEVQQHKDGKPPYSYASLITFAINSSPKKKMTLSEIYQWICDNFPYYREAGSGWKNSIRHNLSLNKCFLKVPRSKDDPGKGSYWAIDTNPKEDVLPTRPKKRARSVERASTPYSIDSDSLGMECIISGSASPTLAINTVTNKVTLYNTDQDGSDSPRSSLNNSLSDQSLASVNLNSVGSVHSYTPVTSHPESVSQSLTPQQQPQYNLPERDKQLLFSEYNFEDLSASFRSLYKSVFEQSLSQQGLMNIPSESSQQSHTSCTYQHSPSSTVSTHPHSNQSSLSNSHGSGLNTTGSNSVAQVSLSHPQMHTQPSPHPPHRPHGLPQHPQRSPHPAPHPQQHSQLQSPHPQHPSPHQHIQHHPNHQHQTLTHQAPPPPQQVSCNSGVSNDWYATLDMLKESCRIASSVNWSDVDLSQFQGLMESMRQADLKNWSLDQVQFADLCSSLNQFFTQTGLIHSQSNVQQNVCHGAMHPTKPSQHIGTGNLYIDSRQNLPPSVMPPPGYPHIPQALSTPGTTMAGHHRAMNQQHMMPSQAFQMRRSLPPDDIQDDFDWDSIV

Target	log2 fold change [1]	log2 fold change [2]	log2 fold change [3]	log2 fold change [4]	log2 fold change [5]	log2 fold change [6]	log2 fold change [7]	log2 fold change [8]	log2 fold change [9]	log2 fold change [10]	log2 fold change [11]	log2 fold change [12]	log2 fold change [13]	log2 fold change [14]	log2 fold change [15]	log2 fold change [16]	log2 fold change [17]	log2 fold change [18]	log2 fold change [19]	log2 fold change [20]
EEF1A1P5 (UniProt Q5VTE0)	0.022	0.002	-0.017	0.004	-0.022	-0.031	-0.105	0.073	-0.021	0.025	-0.022	-0.065	-0.021	-0.015	-0.218	-0.027	0.127	0.023	0.009	0
EMP3 (UniProt P54852)	0.022	-0.002	0.005	0.066	0.124	-0.112	-0.967 (active)	0.365 (active)	0.049	-0.029	-0.227	-0.021	0.067	0.009	0.056	-0.016	0.022	0.053	0.052	-0.071
EXOC2 (UniProt Q96KP1)	0.018	0.109	0.041	-0.028	-0.043	0.031	0.017	-0.094	0.034	0.049	0.025	-0.107	-0.012	0.046	-0.048	0.031	0.027	0	0.007	0.005
EWSR1 isoform 5 (UniProt Q01844)	0.033	-0.023	-0.013	0.039	0.045	-0.006	-0.019	0.021	-0.017	0.037	-0.002	0.101	-0.017	-0.011	0.021	-0.022	-0.036	0.049	-0.005	-0.003
EPRS (UniProt P07814)	0.01	-0.001	0.001	-0.077	-0.068	0.024	-0.025	-0.035	0.014	0.02	0.012	-0.11	0.002	0.003	-0.015	-0.004	0.107	0.015	-0.01	-0.032
FANCI (UniProt Q9NVI1)	0.018	0.021	0.045	-0.028	-0.053	0.031	0.021	-0.119	0.017	0.02	0.063	-0.097	0.014	0.01	-0.036	0.002	0.052	0	0.01	-0.002
EBP (UniProt Q15125)	0.056	0.024	0.069	0.071	0.038	-0.024	-0.354	0.044	0.135	-0.103	-0.003	0.004	0.087	0.028	0.291 (active)	0.005	-0.016	-0.036	0.048	0.04
ENO1, A0A2R8YEM5	-0.03	-0.017	-0.056	0.008	0.004	-0.04	-0.44 (active)	0.325 (active)	0.031	-0.011	-0.256	0.104	0.021	0.043	0.002	0.031	-0.035	0.006	-0.001	0.035
EDC4 (UniProt Q6P2E9)	0.053	0.004	0.026	-0.013	-0.015	0.015	-0.055	0.001	0.011	0.011	-0.012	-0.14	0.015	-0.008	-0.034	0.009	-0.116	0.021	0.021	-0.017
GGT7 (UniProt Q9UJ14)	0.003	0.029	0.007	0.037	-0.014	-0.014	-0.003	0.027	0.097	0.032	-0.013	0.076	0.008	0.066	0.079	0.078	-0.065	-0.015	0.044	0.055
EAPP (UniProt Q56P03)	0.246	0.038	-0.048	0.06	0.02	0.009	-0.085	-0.092	0.034	-0.008	0.048	-0.025	0.078	-0.017	0.107	-0.014	-0.053	-0.042	0.017	-0.03
FLAD1 (UniProt Q8NFF5)	-0.051	0.022	-0.063	0.055	-0.028	0.01	-0.002	-0.035	-0.001	0.075	0.035	-0.214	0.039	-0.008	-0.013	0.031	0.137	-0.025	-0.013	-0.042
FYCO1 isoform 4 (UniProt Q9BQS8)	0.024	0.019	0.045	0.027	-0.004	0.031	-0.104	0.063	0.04	0	-0.052	0	-0.001	-0.002	-0.006	0.033	0.024	0.018	0.018	0.016
EXOC3 (UniProt O60645)	0.049	0.021	0.02	-0.081	-0.086	0.045	-0.057	-0.001	0.004	0.03	0.011	-0.063	0.009	0.031	-0.037	0.001	0.07	0.032	-0.023	-0.001
ERCC4 (UniProt Q92889)	0.071	0.01	0.163	0.144	-0.006	0.004	-0.078	0.114	0.016	0.047	-0.268	-0.021	0.058	0.101	-0.029	-0.065	-0.001	0.047	0.024	0.044
FLT4 (UniProt P35916)	-0.069	-0.046	-0.036	-0.031	-0.042	0.135	0.018	0.08	-0.036	–	-0.086	-0.001	-0.428 (active)	0.004	-0.081	-0.129	0.053	–	0.031	–
FREM2 (UniProt Q5SZK8)	0.003	-0.082	0.136	-0.072	0.026	0.014	-0.366	0.151	0.051	0.056	-0.114	0.068	-0.034	-0.005	-0.038	0.031	-0.022	0.098	-0.013	0.164
EPB41, A0A2R8Y783	0.129	0.063	0.112	-0.141	0.057	–	-0.136	-0.048	0.075	–	-0.248	–	–	0.05	-0.13	-0.523	0.118	–	0.029	–
FECH isoform 2 (UniProt P22830)	0.363	-0.891 (active)	-0.082	0.477	0.078	-0.03	0.128	0.699	-0.287	0.014	0.028	-0.123	0.485	-0.056	0.664	-0.064	-0.091	-0.191	0.225	0.503
DSTN (UniProt P60981)	-0.006	-0.002	-0.005	-0.015	-0.013	0.015	0.025	0.035	-0.005	-0.011	-0.011	-0.089	0.015	0.002	-0.072	-0.011	-0.071	-0.013	-0.02	-0.043
FIG4 (UniProt Q92562)	0.107	0.071	-0.085	-0.201	-0.012	-0.045	0.104	-0.012	0.032	0.092	-0.106	0.012	-0.004	-0.039	-0.016	0.064	0.037	-0.145	0.079	0.148
EIF2B4 (UniProt Q9UI10)	-0.064	0.026	0.006	0.04	-0.032	0.048	–	–	0.042	0.047	–	0.006	-0.004	0.03	-0.058	0.114	-0.1	-0.039	-0.008	0.074
FOXJ3 (UniProt Q9UPW0)	0.111	0.124	0.038	0.054	-0.096	0.02	0.032	-0.08	0.023	0.018	-0.009	-0.03	-0.031	0.014	0.033	0.055	-0.137	-0.028	0	0.054
ERBIN isoform 8 (UniProt Q96RT1)	0.038	0.015	-0.004	0.068	-0.013	0.338 (active)	-0.028	0.1	-0.001	0.032	-0.01	0.031	0.025	-0.031	-0.028	0.013	-0.029	-0.028	-0.001	0.03
DSN1 (UniProt Q9H410)	0	0.043	0.007	0.034	0.001	0.001	-0.017	0.01	0.034	0.003	-0.046	-0.087	0.076	0.059	0.04	0.006	0.107	-0.005	0.004	0
EIF2D (UniProt P41214)	0.041	0.024	0.017	-0.074	-0.052	0.001	-0.02	-0.071	-0.002	0.026	0.017	-0.083	0.003	0.033	-0.024	-0.014	0.164	0.013	-0.018	-0.031
